These results are taken from PubChem BioAssay (Tox21).

Experiment [1] concerns the target Aryl hydrocarbon receptor (Homo sapiens) (UniProt P35869). Put plainly: qHTS assay to identify small molecule that activate the aryl hydrocarbon receptor (AhR) signaling pathway (AID 743085). Also: nearly all actives have a fitted effect of over 15% in size. Also: potency is read from the fitted curve at half-maximal effect.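 As to activation: HG2L7.5c1 human HepG2 liver cells with stably integrated DRE-driven firefly reporter; series mostly up to about 70 µM.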 The gist of the method: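 HepG2 cells (HG2L7.5c1) stably carrying a firefly luciferase reporter driven by 20 dioxin responsive elements were exposed to compound for 24 h at 37C after a 5 h settling period; luminescence rise (ONE-Glo) indicated activation.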
A general note: qHTS replaces the single test concentration by a dilution series.

Experiment [2] in a line: qHTS assay to identify small molecule that activate the aryl hydrocarbon receptor (AhR) signaling pathway - cell viability counter screen (AID 743086). Also: nearly all actives have a fitted effect of over 45% in size. Also: potency is read from the fitted curve at half-maximal effect. The gist of the method: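 Cytotoxicity counter screen: CellTiter-Fluor signal (30 min, 37 C) in 4000 HepG2 cells/well carrying the DRE-luciferase reporter, following 24 h compound exposure at 37 C.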
Experiment [3] is described as follows: qHTS assay to identify small molecule antagonists of the peroxisome proliferator-activated receptor gamma (PPARg) signaling pathway - cell viability counter screen (AID 743194). Also: nearly all actives have a fitted effect of over 55% in size. Also: potency is read from the fitted curve at half-maximal effect. An outline of the steps:
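Viability was measured as CellTiter-Glo luminescence in GeneBLAzer PPARg UAS-bla HEK293H cells. These cells had been exposed 17 h at 37 C to compounds together with rosiglitazone at 50 nM final, with the beta-lactamase readout taken in the same wells.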

Experiment [4] is described as follows: qHTS assay for small molecule agonists of the antioxidant response element (ARE) signaling pathway (AID 743202; active = well fitted activation curve with a large enough effect in the signal ratio in the repeat runs, not every such curve was filed as active; the % refers to the signal ratio). An outline of the steps: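 Quantitative high-throughput format in HepG2 cells bearing an integrated ARE-beta-lactamase reporter. Compound exposure lasted 16 h at 37 C, and fluorescence was read 2 h after adding LiveBLAzer B/G substrate at room temperature.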

A short description of experiment [5]: qHTS assay for small molecule activators of the heat shock response signaling pathway - cell viability counter screen (AID 743209). Also: nearly all actives have a fitted effect of over 50% in size. Also: potency is read from the fitted curve at half-maximal effect. An outline of the steps: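 Readout: CellTiter-Glo luminescence, 30 min at room temperature. System: HSE-bla HeLa cells, 1500/well, plated overnight. Treatment: compounds in DMSO, 5 h at 37 C.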
Experiment [6] can be described thus: qHTS assay to identify small molecule antagonists of the peroxisome proliferator-activated receptor delta (PPARd) signaling pathway - cell viability counter screen (AID 743213). Also: nearly all actives have a fitted effect of over 50% in size. An outline of the steps:
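Agonist-stimulated (L165041, 300 nM final) HEK293H PPARd UAS-bla cells are exposed to compounds for 17 h at 37 C, and ATP-based luminescence (CellTiter-Glo) from the same wells reports cytotoxicity.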

Experiment [7] addresses Bile acid receptor (Homo sapiens) (UniProt Q96RI1). Briefly: qHTS assay to identify small molecule agonists of the farnesoid-X-receptor (FXR) signaling pathway (AID 743220; active = well fitted activation curve with a large enough effect in the signal ratio in the repeat runs, not every such curve was filed as active; the % refers to the signal ratio). An outline of the steps:
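Beta-lactamase reporter under UAS control in GeneBLAzer FXR HEK 293T cells (5000/well) measured with LiveBLAzer FRET substrate after 2 h at room temperature. Compound exposure lasted 16 h at 37C.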

Experiment [8] has as its target Vitamin D3 receptor (Homo sapiens) (UniProt P11473). Briefly: qHTS assay to identify small molecule agonists of the vitamin D receptor (VDR) signaling pathway (AID 743222; calls by dose curve). The gist of the method: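 In VDR-bla cells, compound-induced beta-lactamase expression is quantified by FRET substrate fluorescence. Treatment lasts 16 h at 37C; substrate develops 2 h at room temperature.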

Experiment [9] shares this target. Put plainly: qHTS assay to identify small molecule antagonists of the vitamin D receptor (VDR) signaling pathway (AID 743223; active = well fitted inhibition curve with a large enough effect in the signal ratio in the repeat runs, not every such curve was filed as active; the % refers to the signal ratio). An outline of the steps: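 VDR-bla cells were plated, incubated 4 h at 37C, then given compound and 1alpha,25-dihydroxyvitamin D3 (3 nM final). After 16 h at 37C, LiveBLAzer B/G FRET substrate was added for 2 h at room temperature and fluorescence read.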

A short description of experiment [10]: qHTS assay for small molecule agonists of the antioxidant response element (ARE) signaling pathway - cell viability counter screen (AID 743203; calls by dose curve; also: nearly all actives have a fitted effect of over 55% in size; also: potency is read from the fitted curve at half-maximal effect). The gist of the method:
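Following 16 hrs of compound treatment at 37C, HepG2 cells with an ARE-controlled beta-lactamase gene were lysed with CellTiter-Glo. Luminescence was read after 30 min at room temperature.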

Experiment [11] has as its target Peroxisome proliferator-activated receptor delta (Homo sapiens) (UniProt Q03181). Briefly: qHTS assay to identify small molecule agonists of the peroxisome proliferator-activated receptor delta (PPARd) signaling pathway (AID 743212; calls by dose curve). An outline of the steps: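 HEK293H PPARd-bla cells; 5 h preincubation 37 C/5% CO2; compound (DMSO) 37 C; LiveBLAzer B/G FRET substrate 2 h RT; fluorescence intensity.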

The target is the same in experiment [12]. Put plainly: qHTS assay to identify small molecule antagonists of the peroxisome proliferator-activated receptor delta (PPARd) signaling pathway (AID 743215; active = well fitted inhibition curve with a large enough effect in the signal ratio in the repeat runs, not every such curve was filed as active; the % refers to the signal ratio; also: series mostly up to about 62 µM). An outline of the steps: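 HEK293H UAS-bla, PPARd; agonist L165041 300 nM final with cpd in DMSO; 37 C 17 h; FRET substrate, RT 2 h; fluorescence intensity.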
The target in experiment [13] is Bile acid receptor (Homo sapiens) (UniProt Q96RI1). Briefly: qHTS assay to identify small molecule antagonists of the farnesoid-X-receptor (FXR) signaling pathway (AID 743217; active = well fitted inhibition curve with a large enough effect in the signal ratio in the repeat runs, not every such curve was filed as active; the % refers to the signal ratio). The gist of the method:
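GeneBLAzer FXR-UAS-bla HEK 293T, CDCA-stimulated (50 uM final). Compound treatment 16 h, 37 °C. Detection: beta-lactamase cleavage of B/G FRET substrate, fluorescence.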

Experiment [14] is described as follows: qHTS assay to identify small molecule agonists of the farnesoid-X-receptor (FXR) signaling pathway - cell viability counter screen (AID 743218). Also: nearly all actives have a fitted effect of over 45% in size. An outline of the steps: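 Parallel cytotoxicity test: compound-treated (16 h, 37 C) HEK 293T FXR-bla reporter cells were lysed with CellTiter-Glo and luminescence recorded.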
Experiment [15] can be described thus: qHTS assay to identify small molecule antagonists of the farnesoid-X-receptor (FXR) signaling pathway - cell viability counter screen (AID 743221; active = well fitted cell-killing curve with a large enough effect in the repeat runs, not every such curve was filed as active; also: nearly all actives have a fitted effect of over 50% in size). An outline of the steps: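 FXR-UAS-bla HEK 293T cells were treated with test compounds plus chenodeoxycholic acid (50 uM final) for 16 h at 37 C. Cell viability in the same wells was then read as CellTiter-Glo luminescence after 30 min at room temperature.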

The nature of experiment [16]: qHTS assay to identify small molecule agonists of the vitamin D receptor (VDR) signaling pathway - cell viability counter screen (AID 743224). Also: series mostly up to about 63 µM; nearly all actives have a fitted effect of over 50% in size. An outline of the steps:
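Plated VDR-bla cells (4 h, 37C) received compound, incubated 16 h, then LiveBLAzer substrate 2 h RT; CellTiter-Glo added afterwards, luminescence read at 30 min.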

Experiment [17] in a line: qHTS assay for small molecule activators of the heat shock response signaling pathway (AID 743210; active = well fitted activation curve with a large enough effect in the signal ratio in the repeat runs, with a control signal flat, not every such curve was filed as active; the % refers to the signal ratio;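 also: HeLa cells with beta-lactamase reporter driven by heat shock elements; series mostly up to about 63 µM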). The gist of the method: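 HeLa HSE-bla cells, overnight plating; cpd in DMSO 5 h, 37 C; LiveBLAzer B/G FRET substrate 2.5 h RT; fluorescence intensity read.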
Experiment [18] in a line: qHTS assay to identify small molecule agonists of the peroxisome proliferator-activated receptor delta (PPARd) signaling pathway - cell viability counter screen (AID 743211). Also: nearly all actives have a fitted effect of over 55% in size. Also: potency is read from the fitted curve at half-maximal effect. The gist of the method: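 PPARd-bla HEK293H cells (UAS-beta-lactamase reporter) were treated with compounds for 17 h at 37 C. Viability was then read in the same wells by CellTiter-Glo luminescence after 30 min at room temperature.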

Structures are written as SMILES. Results filed as inconclusive are left out. The source made the active and inactive calls. Unless noted, calls follow the shape of the dose curve; as a rule, active = well fitted curve in the direction sought with a large enough effect in the repeat runs; inconclusive = weak or mixed curves; inactive = no such curve, though single readings can be large; an effect the other way counts as inactive or inconclusive.

Chain of Vitamin D3 receptor (Homo sapiens) (P11473 whole entry, looked up): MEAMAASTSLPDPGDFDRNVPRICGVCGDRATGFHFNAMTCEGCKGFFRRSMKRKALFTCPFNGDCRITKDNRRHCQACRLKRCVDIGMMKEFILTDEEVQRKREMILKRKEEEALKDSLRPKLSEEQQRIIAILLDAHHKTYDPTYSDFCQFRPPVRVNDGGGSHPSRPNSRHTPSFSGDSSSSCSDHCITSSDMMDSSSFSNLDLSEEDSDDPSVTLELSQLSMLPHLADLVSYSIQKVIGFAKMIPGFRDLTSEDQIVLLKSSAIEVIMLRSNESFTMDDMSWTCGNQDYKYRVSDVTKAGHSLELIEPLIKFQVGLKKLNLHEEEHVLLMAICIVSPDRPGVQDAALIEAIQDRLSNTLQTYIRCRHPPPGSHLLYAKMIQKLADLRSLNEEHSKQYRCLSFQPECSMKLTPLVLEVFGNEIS
Chain of Aryl hydrocarbon receptor (Homo sapiens) (P35869 whole entry, looked up): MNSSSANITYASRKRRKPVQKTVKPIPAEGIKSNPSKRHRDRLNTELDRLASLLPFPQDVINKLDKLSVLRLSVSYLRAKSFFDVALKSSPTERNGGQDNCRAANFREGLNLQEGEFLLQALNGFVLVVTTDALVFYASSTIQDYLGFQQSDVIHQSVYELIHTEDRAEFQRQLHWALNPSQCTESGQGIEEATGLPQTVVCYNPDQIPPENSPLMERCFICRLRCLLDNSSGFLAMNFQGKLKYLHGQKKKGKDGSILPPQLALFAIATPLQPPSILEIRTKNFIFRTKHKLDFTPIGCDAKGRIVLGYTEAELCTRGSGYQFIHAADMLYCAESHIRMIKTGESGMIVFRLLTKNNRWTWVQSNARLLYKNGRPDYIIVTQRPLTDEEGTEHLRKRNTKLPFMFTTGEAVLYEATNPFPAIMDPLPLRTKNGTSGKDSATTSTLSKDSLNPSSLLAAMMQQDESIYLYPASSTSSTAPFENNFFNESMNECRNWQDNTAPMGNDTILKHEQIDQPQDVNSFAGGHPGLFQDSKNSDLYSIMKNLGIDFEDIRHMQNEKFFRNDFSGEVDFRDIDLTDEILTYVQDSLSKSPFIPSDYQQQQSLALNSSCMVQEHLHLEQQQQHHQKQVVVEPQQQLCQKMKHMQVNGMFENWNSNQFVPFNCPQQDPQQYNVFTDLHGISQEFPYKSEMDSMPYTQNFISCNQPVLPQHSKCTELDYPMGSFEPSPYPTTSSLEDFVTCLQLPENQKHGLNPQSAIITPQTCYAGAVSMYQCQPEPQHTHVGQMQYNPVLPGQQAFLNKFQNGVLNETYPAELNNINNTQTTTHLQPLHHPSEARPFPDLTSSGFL
Chain of Bile acid receptor (Homo sapiens) (Q96RI1 whole entry, looked up): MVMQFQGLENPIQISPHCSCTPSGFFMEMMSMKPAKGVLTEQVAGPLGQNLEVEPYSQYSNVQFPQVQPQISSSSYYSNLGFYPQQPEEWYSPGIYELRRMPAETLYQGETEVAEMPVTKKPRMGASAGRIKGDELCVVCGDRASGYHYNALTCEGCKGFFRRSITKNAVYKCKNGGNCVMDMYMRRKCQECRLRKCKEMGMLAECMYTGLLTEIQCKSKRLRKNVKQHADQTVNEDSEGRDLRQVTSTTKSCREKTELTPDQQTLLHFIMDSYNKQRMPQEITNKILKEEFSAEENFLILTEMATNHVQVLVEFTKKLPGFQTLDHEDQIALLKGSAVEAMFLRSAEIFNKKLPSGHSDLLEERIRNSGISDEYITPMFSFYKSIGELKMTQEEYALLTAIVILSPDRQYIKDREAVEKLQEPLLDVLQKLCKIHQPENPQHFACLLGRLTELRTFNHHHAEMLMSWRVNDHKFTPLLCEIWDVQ
Chain of Peroxisome proliferator-activated receptor delta (Homo sapiens) (Q03181 whole entry, looked up): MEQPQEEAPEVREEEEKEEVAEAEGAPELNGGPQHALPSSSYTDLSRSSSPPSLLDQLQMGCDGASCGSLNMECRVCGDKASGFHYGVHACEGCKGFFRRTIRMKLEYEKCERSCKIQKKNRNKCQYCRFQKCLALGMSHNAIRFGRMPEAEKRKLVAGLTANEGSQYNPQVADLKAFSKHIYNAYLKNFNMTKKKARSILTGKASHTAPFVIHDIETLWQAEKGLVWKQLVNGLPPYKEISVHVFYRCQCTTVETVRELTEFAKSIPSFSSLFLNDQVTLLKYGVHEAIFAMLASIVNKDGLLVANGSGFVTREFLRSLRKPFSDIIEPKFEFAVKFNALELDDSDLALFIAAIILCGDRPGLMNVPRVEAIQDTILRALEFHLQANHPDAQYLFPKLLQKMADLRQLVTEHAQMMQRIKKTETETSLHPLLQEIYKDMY

On to `CCCCCCCCC(CCCCCC)C(=O)O` (stereo not given), for which the Potency entry in [1], in experiment [2], in experiment [4], in [6], in experiment [7] and in [8] was “inactive” in each case. In addition, the Potency result in [9] was “inactive”. Further, the Potency was 38.9 µM (active) in experiment [3] and 17.4 µM (active) in experiment [5].
Consider `N#CCCN(CCO)CCO`, for which the Potency result in experiment [1], in experiment [2], in experiment [3], in experiment [10], in experiment [5] and in experiment [11] was “inactive” each time. Also, the Potency entry in [6], in experiment [12], in experiment [13], in experiment [14], in experiment [7] and in [15] was “inactive” in each case. The Potency result in experiment [8], in [9] and in experiment [16] was “inactive” each time.
Consider `CCC(OCCCOC)OC(C)=O` (stereo not given), for which the Potency entry in [1], in experiment [2], in experiment [3], in [10], in [5] and in experiment [17] was “inactive” throughout. Also, the Potency entry in experiment [18], in experiment [11], in experiment [6], in [12], in [14] and in experiment [15] was “inactive” in each case. Also, the Potency entry in experiment [8], in experiment [9] and in experiment [16] was “inactive” each time.
In the case of `Cc1cccc(O)c1N`, in experiment [1], the Potency is 27.6 µM (active). Moreover, the Potency entry in [2], in [3], in experiment [10], in [5], in experiment [17] and in experiment [18] was “inactive” in each case. Also, the Potency entry in experiment [6], in experiment [13], in [14], in experiment [7], in experiment [15] and in [16] was “inactive” in each case.
For `CC(C)C[C@H](NC(=O)[C@H](CCc1ccccc1)NC(=O)CN1CCOCC1)C(=O)N[C@@H](Cc1ccccc1)C(=O)N[C@@H](CC(C)C)C(=O)[C@@]1(C)CO1`, the Potency entry in experiment [1] and in experiment [5] was “inactive” throughout. In addition, the figures for the Potency in [2], in [10] and in experiment [18] were 0.0473 µM (active), 3.76 µM (active) and 0.237 µM (active), respectively.
Regarding `CCCC(=O)C(=O)O`, the Potency entry in experiment [1], in experiment [2], in experiment [3], in [10], in experiment [5] and in [17] was “inactive” throughout. Moreover, the Potency entry in experiment [18], in experiment [11], in experiment [6], in [12], in experiment [14] and in experiment [15] was “inactive” each time. Moreover, the Potency result in experiment [16] was “inactive”.
For `O=[N+]([O-])c1cc(C2CCCCC2)c(O)c([N+](=O)[O-])c1`, the Potency entry in experiment [1], in experiment [5], in experiment [14], in [7] and in experiment [15] was “inactive” each time. The Potency in experiment [2] is 30.5 µM (active); in experiment [10], 24.3 µM (active).
On to `O=C(O)CCCCCCCCCCCBr`, for which the Potency entry in experiment [1], in [2], in experiment [3], in experiment [10], in experiment [5] and in experiment [17] was “inactive” throughout. The Potency entry in [18], in experiment [11], in [6], in experiment [12], in experiment [14] and in [15] was “inactive” in each case. In [16], the Potency entry was “inactive”.
Consider `CC(CO)CO`, for which the Potency entry in [1], in [2], in [4], in [10], in [17] and in experiment [18] was “inactive” each time. In addition, the Potency entry in experiment [11], in [6], in [12], in [14], in experiment [8] and in experiment [16] was “inactive” throughout.
With `Cc1ccc(Cl)c(Nc2ccccc2C(=O)O)c1Cl`, the Potency result in experiment [1], in experiment [2], in experiment [3], in experiment [4], in [10] and in [17] was “inactive” throughout. Moreover, the Potency result in experiment [18], in experiment [6], in experiment [13], in [14], in experiment [7] and in experiment [15] was “inactive” each time. Besides, the Potency result in experiment [16] was “inactive”.
